Our source for the INHIBITION values is ChEMBL document CHEMBL4513216, “Probing the Open Global Health Chemical Diversity Library for Multistage-Active Starting Points for Next-Generation Antimalarials” (ACS Infect Dis, 2020).

SMILES strings stand for the structures. Among all 69,000 compounds or so, about 8,600 (12%) showed an effect of 50% or more. Shown is part of a subset that was picked to be rich in strong results.

The subject of this assay is Plasmodium berghei. Description: Screen against P. berghei liver stage (PbLuc), transformed with Luciferase, at 10uM. It is filed as functional, HepG2. Conditions: tested at 10 uM.
As to `Cc1nccn1CCN(C)C(=O)C1CCCN(C2CCOCC2)C1` (configuration not stated), the INHIBITION is recorded as 34.1%.

On to `O=C(NCC(F)F)c1cc(-c2ccccc2)nc2ncnn12`, for which the INHIBITION is 60.2%.

Take `CC(C)Cc1ccc(S(=O)(=O)NCCCN2CCNC(=O)C2)cc1`: the INHIBITION is -20.3%.

For `COc1cn(CC(=O)N2CCC(c3ccccc3)CC2)c(C)cc1=O`, the INHIBITION came out at 12.4%.

For `Cc1nn(-c2ncnc3[nH]cnc23)c2c1C(CC(C)C)CC(=O)N2` (configuration not stated), the INHIBITION worked out at -4.35%.

For `c1cc(CNCC2CNc3ccnn3C2)cc(Cn2cccn2)c1` (configuration not stated), the INHIBITION was 50.5%.

As to `CCNC(=O)CCN1CCCC1c1cccc2c1OCCO2` (configuration not stated), the INHIBITION was found to be -2.23%.

For the compound `CC(NC(=O)NCCNc1cnccn1)c1cccs1` (configuration not stated), the INHIBITION came out at -0.847%.

`Cc1n[nH]cc1C(=O)N1CCCC1c1cc[nH]n1` (configuration not stated): the INHIBITION is on record as -26.2%.

As for `CN(C)CC1CN(Cc2coc(-c3cccs3)n2)CCO1` (configuration not stated), the INHIBITION is listed as 32.8%.

For `CCc1noc(CN2CCN(C(=O)C3CC3)CC2)n1`, the INHIBITION is given as 54.4%.

Regarding `CCOc1ccccc1C(=O)N1CC(=O)N(C2CCC2)CC(O)C1` (configuration not stated), the INHIBITION is 16.9%.

In the case of `CCNc1ncc(C(=O)NC(CC)c2ccnn2C)cn1` (configuration not stated), the INHIBITION is reported as 48.2%.

In the case of `Cc1ccccc1OC1CCN(CC(=O)Nc2ccn(C)n2)CC1`, the INHIBITION is on record as 15.1%.

In the case of `CCc1cccc(OC2CN(C(=O)[C@@H](N)CCSC)C2)c1`, the INHIBITION came to 23.9%.

Take `CCCc1ncc(CNC2(c3ccc(Cl)cc3)CC2)cn1`: the INHIBITION worked out at 44.8%.

In the case of `c1cnc2[nH]c(C3CCCC3)c(CN3CCCCC3)c2c1`, the INHIBITION is listed as -2.11%.

`N#Cc1ccc(CNC(=O)NC2CCN(CC(F)(F)F)C2)cc1` (configuration not stated): the INHIBITION is 52%.

Regarding `CC1CCN(CCNC(=O)C(C)n2cncn2)CC1` (configuration not stated), the INHIBITION is on record as 22.3%.

Turning to `Cc1cc(C)c2cc(CNC3CCCCC3)c3nn(C)c(=O)n3c2c1`, the INHIBITION is 73.8%.

Regarding `CCC[C@@H]1CN(S(=O)(=O)c2ccc3[nH]c(=O)[nH]c3c2)C[C@H]1NC(C)=O`, the INHIBITION was 3.73%.

With `O=C(c1ccoc1)N1CCC(NCc2cccnc2)CC1`, the INHIBITION is 10.2%.

Regarding `CC[C@H](Cn1ncc2ccccc2c1=O)NC(=O)c1ccccn1`, the INHIBITION is listed as 31.3%.

Turning to `Cc1cc(C)c2nc(C)cc(C(=O)NC(C)c3nnn[nH]3)c2c1` (configuration not stated), the INHIBITION is on record as 45.1%.

Regarding `Cc1nccn1[C@@H]1CC[C@@H](N(C)S(=O)(=O)c2ccc(F)cc2)[C@H]1O`, the INHIBITION is recorded as -0.4%.

As for `N#Cc1ccccc1CN1CCC(CN2CCOCC2)C1` (configuration not stated), the INHIBITION stood at -19.8%.

Turning to `CC(C)c1ncc2c(n1)CN(Cc1nc3c(F)cccc3[nH]1)CC2`, the INHIBITION amounted to 36.6%.

Regarding `CC(C)OCc1nn(C)c2c1CCN(CC1CC1)C2`, the INHIBITION was 32.5%.

For the compound `Cc1n[nH]c(C)c1CN(C)C(C(=O)O)c1ccc2c(c1)OCO2` (configuration not stated), the INHIBITION was determined as 11.2%.

`CNC(=O)[C@@H]1C[C@H]2CN(C(=O)c3ccco3)C[C@H]2N1C`: the INHIBITION was determined as 7.84%.

In the case of `Fc1ccc(-c2nnc(CN3CCCC3Cn3cccn3)o2)cc1` (configuration not stated), the INHIBITION is 11.6%.

Take `CC1(C)CN(C(=O)CC2CCS(=O)(=O)CC2)C[C@]1(C)O`: the INHIBITION is on record as 34.4%.

Regarding `Cn1c(=O)oc2cc(S(=O)(=O)N3CCCCC3)c(Cl)cc21`, the INHIBITION was determined as 30%.

For `N#Cc1ccc(C(=O)N2CC[C@H]3[C@@H]2CCC(=O)N3c2ccccc2)cc1`, the INHIBITION was 43.8%.

Consider `O=C(O)C1(Cc2cc(-c3ccccc3F)no2)CCOCC1`, for which the INHIBITION came out at 21.9%.

Regarding `O=C(O)c1ccc(=O)n(CC(c2ccc(F)cc2)N2CCCCCC2)c1` (configuration not stated), the INHIBITION is reported as 14.65%.

Turning to `CCN(CC1CN(Cc2ncc(C)o2)CCO1)c1cccnn1` (configuration not stated), the INHIBITION is listed as -17.4%.

On to `COc1ccccc1C1(C(=O)N2CCCC(c3cc(C)[nH]n3)C2)CC1` (configuration not stated), for which the INHIBITION is listed as -14.6%.

`O=C(C1CC1)N1CCC2(COCc3cnc(NCc4ccco4)nc32)C1` (configuration not stated): the INHIBITION is listed as -3.33%.

Turning to `Cc1ccsc1CN(Cc1ncccc1C(=O)O)C1CC1`, the INHIBITION worked out at 31.9%.

For the compound `Cc1cccc(C(C(=O)N(C)CCc2cn[nH]c2)N(C)C)c1` (configuration not stated), the INHIBITION is reported as 42.6%.

`CN(CC1Cc2ccccc2CN1C)C(=O)CSc1nccn1C` (configuration not stated): the INHIBITION stood at 40.9%.

`COc1ccc(C[C@H]2CN(C(=O)C3CC3)CC[C@H]2OC)cc1`: the INHIBITION was determined as 11.2%.

In the case of `CC(C)OCC(=O)Nc1ccc(Oc2ccc3c(c2)OCO3)nc1`, the INHIBITION is 29.9%.

As for `COc1ccc(CNC(=O)c2nc3c(s2)CCN(C(C)=O)CC3)cc1`, the INHIBITION is given as 34.6%.

Consider `O=C(CCc1ccccn1)N1CCCN(C(=O)CC2CCCC2)CC1`, for which the INHIBITION is listed as 21.5%.

With `CN1CCCN(C(=O)c2csc(-c3ccc(C(F)(F)F)cc3)n2)CC1`, the INHIBITION turned out to be 42.3%.

For `CCC(=O)N1CCc2nc3cc(OC)c(OC)cc3c(=O)n2CC1`, the INHIBITION amounted to 59.1%.

In the case of `O=C(c1ccncc1)N1CCCC1c1cccc(Br)c1` (configuration not stated), the INHIBITION is recorded as 15.1%.

Consider `Cc1cccc2c(CCNC(=O)NCCC[S+](C)[O-])c[nH]c12` (configuration not stated), for which the INHIBITION turned out to be 51%.

Regarding `CCC(=O)N1CCN(c2ncnc3c(C)nn(C)c23)CC1`, the INHIBITION is given as 50.7%.

For `CC(C)(C)SCCN1CC(=O)N2CC[C@@H](O)C[C@H]2C1=O`, the INHIBITION came out at 11.265%.

In the case of `COc1nn(C)c2c1CCCN(C(=O)c1cccc3cccnc13)C2`, the INHIBITION is given as 14%.

Regarding `CCCN1CCN(C(=O)c2ccc3ccccc3n2)[C@H]2CS(=O)(=O)C[C@H]21`, the INHIBITION was -15.1%.

Turning to `Cn1ccnc1-c1nc(NC2CCCC2)ncc1-c1cccc(F)c1`, the INHIBITION was found to be 63.8%.

Take `COc1c(C)cnc(CNCC(C)C)c1C`: the INHIBITION came out at 11.95%.

Regarding `O=C(CCN1C(=O)CCC1=O)Nc1cnn(-c2ccccc2Cl)c1`, the INHIBITION is 28.5%.

On to `COc1cc(CN(C)C(=O)NC2CC2)ccc1SC`, for which the INHIBITION was 14.3%.

Take `COc1ccc(F)c(F)c1C(=O)N1C[C@@H](CN(C)CCO)[C@@H](CO)C1`: the INHIBITION is -1.38%.

For `O=C(CC1CC1)N1CCN(Cc2cccnc2)c2ncccc2C1`, the INHIBITION is reported as 0.618%.

On to `CCOCCCNCc1cc2c(C)cc(C)cc2n2c(=O)n(C)nc12`, for which the INHIBITION amounted to 51.5%.

For `CC(=O)N1CCN(c2ccnc3c(F)cc(Br)cc23)CC1`, the INHIBITION was 40.6%.

`CC[C@H]1CN(C(=O)c2ccc(-n3cnnc3)nc2)CC[C@@]1(C)O`: the INHIBITION is reported as 53.8%.

On to `NC(=O)c1ccc(OCCCN2CCC3(CC2)OCCCC3O)cc1` (configuration not stated), for which the INHIBITION is recorded as 47.6%.

Turning to `NC(=O)c1ccc(CN2C(=O)C3(CCNCC3)Nc3ccccc32)cc1`, the INHIBITION was determined as 67%.

In the case of `CCOCc1cncc2c1CCN(C(=O)c1cscn1)C2`, the INHIBITION was 62%.

With `CC(C)CCN1C[C@@H]2C[C@H](C(=O)NCC(C)C)[C@H](C1)O2`, the INHIBITION is on record as 61.3%.
